Assay results reported in PubChem BioAssay (NCATS).
Results filed as inconclusive are left out. Values without a mark were called inactive. Active and inactive are the calls of the source. The call rests on the fitted dose curve; in most records, active means well fitted inhibition curve with a large enough effect; inconclusive means small, poorly fitted or top-dose-only effect; inactive means flat fitted curve, though single readings scatter.

system: CP266; assay: qHTS profiling for inhibitors of Plasmodium falciparum proliferation (AID 504749); further: nearly all actives have a fitted effect of over 60% in size;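 on activity, negative = inhibition: 0% = DMSO vehicle and full inhibition = artemisinin control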; conditions: P. falciparum in erythrocytes, SYBR Green DNA, 72 h; series mostly up to 28.7 µM; activity, negative = inhibition: at the top concentration
Outline: (§1)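 SYBR Green fluorescence of parasite DNA, read after lysis and overnight dark incubation, measured growth over 72 h in erythrocyte culture at 0.3% parasitemia and 2.5% hematocrit. Data normalised to DMSO and 0.29 uM artemisinin, with plate-drift correction.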
Potency means the concentration at half of the fitted maximal effect.

| Structure (SMILES) | activity, negative = inhibition | Potency |
| --- | --- | --- |
| CN(C)[C@H]1C(=O)C(C(=O)NCN2CCCC2)=C(O)[C@]2(O)C(=O)C3=C(O)c4c(O)cccc4[C@](C)(O)[C@H]3C[C@H]12 | 7.54% | – |
| C[C@]12CC[C@H]3c4ccc(O)cc4CC[C@@H]3[C@H]1CC[C@@H]2OC(=O)CCC1CCCC1 | 7.8% | – |
| Cc1cn([C@H]2C[C@H](N=[N+]=[N-])[C@H](CO)O2)c(=O)[nH]c1=O | -14% | – |
| O=C(O)[C@@H](S)[C@H](S)C(=O)O | – | 9.53 µM (active) |
| CC(C)(C)NC[C@@H](O)c1ccc(O)c(CO)n1 | 3.93% | – |
| NS(=O)(=O)c1cc2c(cc1Cl)N[C@H](Cc1ccccc1)NS2(=O)=O | 4.02% | – |

system: CP268; assay: as above; conditions: P. falciparum in erythrocytes, SYBR Green DNA, 72 h; series mostly up to 28.7 µM; activity, negative = inhibition: at the top concentration
Outline: as §1

| Structure (SMILES) | activity, negative = inhibition | Potency |
| --- | --- | --- |
| CN(C)[C@H]1C(=O)C(C(=O)NCN2CCCC2)=C(O)[C@]2(O)C(=O)C3=C(O)c4c(O)cccc4[C@](C)(O)[C@H]3C[C@H]12 | -3.42% | – |
| C[C@]12CC[C@H]3c4ccc(O)cc4CC[C@@H]3[C@H]1CC[C@@H]2OC(=O)CCC1CCCC1 | -0.461% | – |
| Cc1cn([C@H]2C[C@H](N=[N+]=[N-])[C@H](CO)O2)c(=O)[nH]c1=O | 3.8% | – |
| O=C(O)[C@@H](S)[C@H](S)C(=O)O | – | 13.5 µM (active) |
| CC(C)(C)NC[C@@H](O)c1ccc(O)c(CO)n1 | 0.321% | – |
| NS(=O)(=O)c1cc2c(cc1Cl)N[C@H](Cc1ccccc1)NS2(=O)=O | -1.25% | – |
